The campaign covered roughly 330,000 compounds. About 4,600 (1.4%) were called active. Shown is part of a subset that was picked to be rich in actives. Unmarked numbers belong to inactive results.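 Rule for the calls: active = inhibition of 40% or more at the single tested concentration; inactive = the rest.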

This test is described as follows: growth inhibitors of isogenic TIM10 control yeast, primary screen, counter-screen for tim10-1 yeast inhibitor project, luminescence, uHTS (AID 463195).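 Note: wild-type TIM10 isogenic control strain grown at permissive 25 °C; 0% = DMSO yeast wells and 100% = minimal medium wells without yeast.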 To be noted: S. cerevisiae TIM10 strain growth, BacTiter-Glo luminescence, 24 h; at 10 µM; stronger effect = higher value. Background: Counterscreens check selectivity or assay interference.
Turning to `CCC1(CC)NC(=O)N(Cc2nc3ccccc3s2)C1=O`, the inhibition – broadly, the drop in the measured response relative to a control, in per cent – was 0.882%. Turning to `CCOc1ccc(N2C(=O)Nc3ccccc3C2(O)C(=O)NCc2ccco2)cc1` (configuration not stated), the inhibition is -6.83%. The value for `O=C1c2ccccc2C(=O)c2c1cccc2N1CCN(Cc2ccccc2)CC1` was 41.3% (active). In the case of `Oc1ccccc1-c1cc(-c2ccc(Cl)cc2)n[nH]1`, the inhibition was 53.8% (active). The value for `CN(CC(=O)NC(=O)Nc1ccccc1F)Cc1ccccc1` was 2.75%; that for `Cc1onc(C(=O)Nc2ccc3c(c2)OCO3)c1[N+](=O)[O-]` was -7.9%. With `CC(Sc1nnc2c(n1)C1CCC2(C)C1(C)C)C(=O)Nc1ccccc1` (configuration not stated), the inhibition was 14.6%. In the case of `O=C1Nc2ccc([N+](=O)[O-])cc2C1=Nc1cccc(CO)c1`, the inhibition was 8.6%. Regarding `C[C@@H]1CC[C@@]2(OC1)O[C@H]1C[C@H]3[C@@H]4CC=C5C[C@@H](O)[C@H](O)C[C@]5(C)C4CC[C@]3(C)[C@H]1[C@@H]2C` (some centres not stated), the inhibition was -10.1%. On to `CCO[C@@H]1OC(C(N)=O)=C[C@H](c2ccc(Br)cc2)[C@H]1CCCO`, for which the inhibition was -4.73%.

Take `CCc1ccc2c(c1)C1(NN=C(c3ccccc3)S1)C(=O)N2` (configuration not stated): the inhibition was 41.4% (active).

Take `COc1cccc(NC(=O)CN(C)C(=O)/C=C/c2cn(-c3ccccc3)nc2-c2cccs2)c1`: the inhibition is -5.41%. As for `O=C(OCC(=O)c1c[nH]c2ccccc12)c1cccc(O)c1`, the figure is 5.38%; as for `CC(NC(=S)Nc1ccccc1)C1COc2ccccc2O1` (configuration not stated), 47.6% (active).

Consider `COc1ccc(Cn2c(=O)cc(C)[nH]c2=S)cc1`, for which the inhibition is 8.93%. In the case of `S=c1[nH]nc(CSCc2ccc(Cl)cc2Cl)n1-c1ccccc1`, the inhibition is 38.8%. With `Cc1cc(C)nc(SCc2ccccc2C#N)n1`, the inhibition was 14.7%. As for `O=C(CN1CCN(C2CCCCC2)CC1)Nc1ccccc1N1CCCCC1`, the figure is 4.11%; as for `O=C(Nc1cccc(Cl)c1)C1CCCN(c2cnccn2)C1` (configuration not stated), 42.8% (active). For the compound `COc1ccc(C(=O)Nc2cc(C)c(NC(=O)c3ccccc3OC)cn2)cc1`, the inhibition was 14.6%. The value for `O=C(Nc1ccc2oc(-c3ccc4ccccc4c3)nc2c1)c1cccs1` was 0.529%. As for `COc1cccc(N(CC(=O)NCCSc2ccccn2)S(C)(=O)=O)c1`, the inhibition is -1.16%. On to `O=c1nc2s/c(=C\c3ccco3)c(=O)n2nc1Cc1ccccc1`, for which the inhibition was 63.3% (active).

For the compound `CCc1ccccc1NC1c2ccccc2C(=O)N1c1cccnc1` (configuration not stated), the inhibition was -1.26%. For the compound `NC(=O)CC(NC(=O)Cc1ccc(Br)cc1)c1ccc(NC2CC3CCC2C3)c([N+](=O)[O-])c1` (configuration not stated), the inhibition is 11.3%.

Consider `NS(=O)(=O)c1ccc(CCNC(=S)Nc2ccc(S(N)(=O)=O)cc2)cc1`, for which the inhibition was 1.03%. For `CCOC(=O)c1ccc2[nH]c3c(c2c1)CCCC3NC=O` (configuration not stated), the inhibition was 16.6%.

For the compound `COc1ccc(C(=O)Nc2sc(C)c(C)c2CN2CCOCC2)cc1`, the inhibition is 29%. As for `Cc1ccc(N(C(=O)c2sc(C)nc2C)C(C(=O)NC(C)(C)C)c2ccncc2)cc1` (configuration not stated), the figure is -2.14%.

For the compound `Cc1ccc2nc(N3CCN(C(=O)c4ccco4)CC3)sc2c1`, the inhibition is -6.8%.

Take `C=CCSC(CC)(CC)C(N)=O`: the inhibition is 2.57%. In the case of `COC(=O)Nc1ccc(S(=O)(=O)N2CCN(CCN3C(=O)C4C5C=CC(C5)C4C3=O)CC2)cc1` (configuration not stated), the inhibition was -10.8%. The value for `O=C(Nc1ccc(C(F)(F)F)cc1)c1cccc(-n2cnnn2)c1` was 93% (active); that for `Cc1ccc(S(=O)(=O)N(C)CC(=O)NCCc2c[nH]c3ccccc23)cc1` was -8.68%.

Turning to `Cc1cc(C)cc(NC(=O)C(OC(=O)c2ccc(O)cc2)c2ccccc2)c1` (configuration not stated), the inhibition was 9.95%. `O=S(=O)(c1cccc(-c2cn3ccccc3n2)c1)N1CCCC1`: the inhibition was 9%.

For `COc1ccccc1NC(=O)CSc1nnc(Cn2nnc(-c3ccccc3)n2)n1-c1ccccc1`, the inhibition is 6.08%.

Take `CC(=O)c1cnc(-c2ccccc2)s1`: the inhibition was 12.3%.

In the case of `C=CCN(c1ccc(Cl)cc1)S(=O)(=O)c1cccc(C(=O)OCC(=O)N(C)C)c1`, the inhibition is -12.8%. In the case of `O=C(NCc1ccccc1)C1CCCN(c2nc3ccsc3c(=O)s2)C1` (configuration not stated), the inhibition was -2.48%. With `Cc1nnc(SC(C(=O)Nc2cc(Cl)cc(Cl)c2)c2ccccc2)[nH]c1=O` (configuration not stated), the inhibition was 14.3%. As for `COc1ccc(NC(=O)CC2C(=O)NC3CCCCC3N2C(=O)c2ccc(F)cc2)cc1` (configuration not stated), the figure is -3.23%; as for `Clc1nc(NC2CCCC2)nc(N2CCOCC2)n1`, 11.4%. Regarding `O=C(Oc1ccc(C(=S)N2CCOCC2)cc1)c1ccc(F)cc1`, the inhibition was 7.76%. As for `CCc1cc(C(N)=O)c(NC(=O)c2ccc(OC)cc2)s1`, the figure is 48.7% (active); as for `Oc1c(Cl)cc(Cl)c(Cl)c1Cc1c(O)c(Cl)cc(Cl)c1Cl`, 90.7% (active); as for `CCCCn1nc(C(=O)Nc2ccc(S(=O)(=O)Nc3ncccn3)cc2)c2ccccc2c1=O`, 6.41%. Take `O=S(=O)(NN=C1CCCCCCC1)c1ccc(Br)cc1`: the inhibition was 17.3%.

Consider `O=C(Nc1ccc(-c2csc(Nc3cccc(C(F)(F)F)c3)n2)cc1)c1cccc(C(F)(F)F)c1`, for which the inhibition is 14.2%. On to `O=C(Nc1ccnc(-c2ccncc2)n1)c1cccs1`, for which the inhibition is 5.09%. As for `CC(=O)C[C@H](O)CC(=O)[C@@H]1OC(=O)[C@@H](C)C/C=C\Cc2ccccc21`, the inhibition is 4.22%. The value for `Cc1cccc(-n2c(C)cc(/C=N/NC(N)=S)c2C)c1` was -24.1%; that for `CNS(=O)(=O)c1ccc(NC(=O)C2CC(=O)N(c3ccc(Cl)cc3)C2)cc1` (configuration not stated) was -1.17%.

Regarding `COC(=O)c1sccc1NC(=O)COc1ccc(Cl)cc1`, the inhibition was 12.6%.

In the case of `CCc1c(C)[nH]c(=S)c(C#N)c1C`, the inhibition was 3.94%. Turning to `COc1ccc(CNC(=O)CCn2cccc2)cc1`, the inhibition is -5.68%. As for `O=C1c2ccccc2C(=O)c2c1cccc2N1CCN(C/C=C/c2ccccc2)CC1`, the figure is 38.5%; as for `O=C(CN1CCN(C(=O)c2cccc(F)c2)CC1)Nc1ccccc1F`, -0.2%; as for `CC(=O)c1ccc(Oc2cc(C)nc(-n3nc(C)cc3C)n2)cc1`, 17.9%. `CC1=C/C(=N\OS(=O)(=O)c2ccccc2)C=CC1=O`: the inhibition is 69.4% (active). For `OC(c1ccccc1)C(CN1CCOCC1)c1ccccc1` (configuration not stated), the inhibition is 3.43%. Take `O=C(COC(=O)C1CCCO1)Nc1nc(-c2ccc(F)cc2)cs1` (configuration not stated): the inhibition was 2.65%. The value for `CCOC(=O)c1sc2nc(C)nc(Nc3ccc(OC)c(OC)c3)c2c1C` was -3.77%; that for `CC(C)(C)N(CC#CCC(O)(c1ccccc1)C1CCCC1)CCO` (configuration not stated) was 0.266%; that for `CC(C)C(NC(=O)C1CCC(C(C)(C)C)CC1)C(=O)NCCCN1CCCCC1` (configuration not stated) was 6.75%.

Take `Cn1c(Cc2csc(N)n2)nnc1SC/C=C/c1ccccc1`: the inhibition was 7.09%.

As for `Cc1cc(NC(=O)CSc2ncc(C(F)(F)F)cc2Cl)no1`, the inhibition is -8.23%.

`COc1ccc(-c2oc3ncn(Cc4ccco4)c(=N)c3c2-c2ccc(OC)cc2)cc1`: the inhibition was 49% (active). On to `CC(C)(C)c1ccc(CN2C(=O)c3ccccc3S2(=O)=O)cc1`, for which the inhibition was 11%. As to `Cc1cc(OC(=O)c2c(Cl)cccc2Cl)nc(C)n1`, the inhibition is -1.42%. The value for `COc1ccc(OC)c2sc(NC(=O)C3COc4ccccc4O3)nc12` (configuration not stated) was 43.3% (active); that for `CN(C)C(=O)CCc1ccc2c3c([nH]c2c1)[C@]1(CCc2ccccc2)[C@@H](C(=O)N2CCCCC2)C[C@H](CC(=O)NCCC2=CCCCC2)C(=O)N1CC3` was -1.38%; that for `Cn1nnc2cc(C(=O)NCCC3=CCCCC3)ccc21` was 9.76%.

For `Oc1[nH]c2ccc(Br)cc2c1N=Nc1nn[nH]n1`, the inhibition is 6.35%. In the case of `Nc1cccc(S(=O)(=O)Nc2ccc(SC(F)F)cc2)c1`, the inhibition was 15.6%. With `CCC(C)NC(=O)c1nn(C)c(=O)c2ccccc12` (configuration not stated), the inhibition is 1.61%. Consider `CSC1=NCCN1C(=O)Cc1cccc2ccccc12`, for which the inhibition was 4.36%.

Regarding `CCOCCn1[nH]c2ccccc2c1=O`, the inhibition is 2.98%. For the compound `CCOc1ccc(S(=O)(=O)NCCC(=O)N2CCCCCCC2)cc1`, the inhibition was -3.91%.

`CC1CCCCC12NC(=O)N(CC(=O)OCc1c(F)cccc1Cl)C2=O` (configuration not stated): the inhibition is 1.25%. Regarding `Cc1ccccc1N(C(=O)Cc1cccs1)C(C(=O)NC1CCCCC1)c1cn(C)nc1C` (configuration not stated), the inhibition is 18.5%. As to `Cn1c(SCc2ccc(F)cc2)nnc1-c1ccncc1`, the inhibition is -15.7%. Consider `O=C(CSc1nc(O)c(Cc2ccccc2)c(=O)[nH]1)Nc1nc2c(s1)CCCC2`, for which the inhibition was -0.307%. Regarding `O=C1NC(Nc2nc3ccccc3s2)(C(F)(F)F)C(=O)N1C1CCCCC1` (configuration not stated), the inhibition is 52.6% (active). On to `COc1cccc(N(C(=O)c2ccn[nH]2)C2(C(=O)Nc3c(C)cccc3C)CCCCC2)c1`, for which the inhibition is 17.6%. As for `CCN(CC)C(=O)COc1coc(CN2CCN(Cc3ccccc3)CC2)cc1=O`, the figure is 16.8%; as for `CCN(CC)c1ccc(/C=N/NC(=O)c2cnccn2)c(O)c1`, 44.5% (active).

On to `C[C@@H]1C(c2ccc(F)cc2)=NN(c2ccc(Br)cc2)[C@H]1C(=O)N1CCOC1=O`, for which the inhibition is 44.2% (active).

Consider `Cc1cc(C)n(CC(O)CN(c2ccccc2)S(=O)(=O)c2ccc3ccccc3c2)n1` (configuration not stated), for which the inhibition was 48% (active).

For `O=C(NCCCCc1ccccc1)C1CC(c2ccc([N+](=O)[O-])cc2)=NO1` (configuration not stated), the inhibition is -15.3%. `CCCc1[nH]nc2c1C(c1ccc(OC)c(Cn3nc(C)c(Br)c3C)c1)C(C#N)=C(N)O2` (configuration not stated): the inhibition was 3.67%. As for `COc1cccc2cc(/C(C)=N/NC(=O)c3ccco3)oc12`, the inhibition was 7.37%.

These data come from PubChem BioAssay AID463195 (Sanford-Burnham Center for Chemical Genomics, 2010).
